Measured values taken from PubChem BioAssay (NCATS).
Records with an inconclusive call do not appear. Calls of active or inactive are those of the source. The call rests on the fitted dose curve.

Test: Cytotoxicity counterscreen for inhibitors of SARS-CoV-2 cell entry (AID 1645845); further: nearly all actives have a fitted effect of over 50% in size
Settings: cell viability (SARS-CoV-2 entry assay cells); series mostly up to 57.1 µM; activity change, negative = cytotoxicity: at the top concentration
From the text: Assay Provider: Wei Zheng, Ph.D.
National Center for Advancing Translational Sciences, National Institute of Health, Rockville, MD.
SARS-CoV-2 spike protein, within the viral envelope, mediates viral attachment and infection of host cells. The SARS-CoV-2 spike protein specifically binds to the host receptor ACE2 (Angiotensin-converting enzyme 2). This interaction promotes endocytosis of the viral particle, additional events lead to viral-host cell membrane fusion and release of the viral contents, allowing viral replication.
While SARS-CoV-2 requires BSL-3 facilities for live virus work, pseudo-typed partices (PP) that incorporate SARS-CoV-2 spike proteins without replication elements could facilitate studies on viral entry mechanisms in a BSL-2 setting. This PP cell entry assay could also enable screening of small molecule compound libraries in BSL-2 setting to identify inhibitors of SARS-CoV-2 cell entry. To eliminate false positive compounds, ATP content cytotoxicity assay was screened in the same cell line.
SEQUENCE No. (e.g., 1, 2, 3, etc.); […] (e.g., Cells, Incubation, Reagent, etc.); VALUE and DESCRIPTION.
1. Cells. Seed 1500 HEK293-ACE2 cells (Expi293F with stable expression of human ACE2) in 2 uL/well media (DMEM, 10% FBS, 1x L-glutamine, 1x Pen/Strep, 1 ug/ml puromycin) in white 1536-well assay plates (Greiner #782073).
2. Incubation. Incubate at 37 C with 5% CO2 overnight (~16 h).
3. Compounds. Dispense 23 nL/well compounds in DMSO via pin transfer.
4. Incubation. Incubate for 1 h at 37C 5% CO2.
5. Reagent. Dispense 2 uL/well of media (DMEM, 10% FBS, 1x L-glutamine, 1x Pen/Strep, 1 ug/ml puromycin).
6. Incubation. Incubate at for 48h at 37C 5% CO2
7. Reagent. Dispense 4 uL/well of ATPLite 1step luminescence assay reagent (PerkinElmer #6016739).
8. Incubation. Incubate for 15 min at room temperature.
9. Detection. Read luminescence signal (Viewlux plate reader, PerkinElmer). Data was normalized with wells containing cells as 100%, and wells without cells (media only control) as 0%.
On the % scale 0 is the no-effect control and ±100 the full control effect; potency means the concentration at half of the fitted maximal effect.

Row | Compound | activity change, negative = cytotoxicity | outcome | Potency
1 | O=C(N[C@@H](COc1ccc2[nH]c(=O)[nH]c2c1)c1ccccc1)c1cccn(Cc2ccc(F)c(F)c2)c1=O | 2% (inactive) | – | –
2 | CC[C@@H](C(N)=O)N1CCCC1=O | – | inactive | –
3 | CNC(=O)c1cc(Oc2ccc(NC(=O)Nc3cc(C(C)(C)C)nn3-c3ccc4ncccc4c3)c(F)c2)ccn1 | -28.9% (inactive) | – | –
4 | O=C(O)CC(O)C(=O)O (stereo not given) | – | inactive | –
5 | C=CCNC(N)=S | – | inactive | –
6 | Fc1cc(-c2cccc3ncc(-c4cnn(C5CCNCC5)c4)nc23)cc(F)c1CN1CCOCC1 | – | – | 31.6 µM (active)
7 | CCN1CCN(C(=O)Cc2ccc(Nc3ncc(F)c(Nc4ccc(C(=O)Nc5ccccc5Cl)cc4)n3)cc2)CC1 | – | – | 22.4 µM (active)
8 | CCOC(=O)Nc1ccc(NCc2ccc(F)cc2)cc1N | -6.43% (inactive) | – | –
9 | C[C@@H]1CN(c2c(F)c(N)c3c(=O)c(C(=O)O)cn(C4CC4)c3c2F)C[C@H](C)N1 | – | – | inactive
10 | O=C1C=CC[C@@H]2[C@H]3CCCN4CCC[C@@H](CN12)[C@@H]34 | -9.35% (inactive) | – | –
11 | Cc1cc(O)ccc1Cl | -10.4% (inactive) | – | –
12 | Cc1ccc(C(=O)Nc2cccc(C(F)(F)F)c2)cc1-c1ccc2nc(NCCN3CCOCC3)ncc2c1 | -18.6% (inactive) | – | –
13 | CCOc1ccn(-c2ccc(F)cc2)c(=O)c1C(=O)Nc1ccc(Oc2ccnc(N)c2Cl)c(F)c1 | 2.71% (inactive) | – | –
14 | COc1nc(-c2ccc3c(c2)OCO3)n(-c2ccc(NC(=O)CSc3ccccc3)cc2)n1 | 3.17% (inactive) | – | –
15 | CCCS(=O)(=O)Nc1ccc(F)c(C(=O)c2c[nH]c3ncc(-c4ccc(Cl)cc4)cc23)c1F | – | – | inactive
16 | CC(=O)Nc1ccc(OC[C@](C)(O)C(=O)Nc2ccc([N+](=O)[O-])c(C(F)(F)F)c2)cc1 | – | inactive | –
17 | CC(=O)N[C@@H](CCC(N)=O)C(=O)O | – | inactive | –
18 | Clc1ccc2ncc(-c3cccc(NC4CNC4)n3)n2c1 | – | inactive | –
19 | COc1cc2nccc(Oc3ccc(NC(=O)C4(C(=O)Nc5ccc(F)cc5)CC4)cc3)c2cc1OC | -1.82% (inactive) | – | –
20 | CC(C)OC(=O)C1=CN(C(=O)c2ccc(F)c(F)c2)CC(C)(C)c2c1[nH]c1ccccc21 | 2.33% (inactive) | – | –

Row | Compound | activity change, negative = cytotoxicity | outcome | Potency
21 | CN[C@@H]1Cc2cccc3[nH]c(=O)n(c23)C1 | – | inactive | –
22 | Cc1ccccc1-n1c(Cn2ncc3c(N)ncnc32)nc2cccc(C)c2c1=O | – | inactive | –
23 | O=C(Oc1ccc([N+](=O)[O-])cc1)N1CCC(C(O)(c2ccc3c(c2)OCO3)c2ccc3c(c2)OCO3)CC1 | – | inactive | –
24 | CN[C@@H](C)C(=O)N[C@H]1CCCC[C@H]2CC[C@@H](C(=O)N[C@@H](c3ccccc3)c3cn(CCCCc4ccc(CCCCn5cc([C@@H](NC(=O)[C@@H]6CC[C@@H]7CCCC[C@H](NC(=O)[C@H](C)NC)C(=O)N76)c6ccccc6)nn5)cc4)nn3)N2C1=O | -9.37% (inactive) | – | –
25 | O=C1NS(=O)(=O)c2ccccc21 | -10.8% (inactive) | – | –
26 | CC1(O)CC(c2nc(-c3ccc4ccc(-c5ccccc5)nc4c3)c3c(N)nccn23)C1 (stereo not given) | 1.17% (inactive) | – | –
27 | CC[N+]1(CCOC(=O)C(O)(c2ccccc2)c2ccccc2)CCCCC1 | – | inactive | –
28 | CC(=O)OCCN1C(=O)c2c(C)nc3ccc(S(=O)(=O)N4CCOCC4)cc3c2C1=O | 4.26% (inactive) | – | –
29 | COc1cccc2cc(-c3nc(C4CCC(C(=O)O)CC4)n4ncnc(N)c34)[nH]c12 (stereo not given) | -27.4% (inactive) | – | –
30 | Cn1c(Nc2ccc(C(F)(F)F)cc2)nc2cc(Oc3ccnc(-c4ncc(C(F)(F)F)[nH]4)c3)ccc21 | 4.84% (inactive) | – | –
31 | CC(C)c1ccccc1Cc1cc(C(=O)Nc2ccc(S(=O)(=O)c3ccccc3C(C)(C)C)cc2)c(O)c(O)c1O | -2.29% (inactive) | – | –
32 | Cc1cc(SCc2sc(-c3ccc(C(F)(F)F)cc3)nc2C)ccc1OCC(=O)O | – | inactive | –
33 | c1ccc2c(-c3cnn4cc(-c5ccc(N6CCNCC6)cc5)cnc34)ccnc2c1 | – | – | 7.08 µM (active)
34 | CC(C)Oc1cc(Nc2nc(N[C@@H](C)c3ccc(F)cn3)ncc2Cl)[nH]n1 | -6.28% (inactive) | – | –
35 | COc1cc2nc(-c3ccc(N4CCN(C)CC4)cc3)nc(NCCN3CCOCC3)c2cc1OC | -4.16% (inactive) | – | –
36 | CCCCn1c(=O)n(Cc2ccccc2F)c(=O)c2[nH]c(Cc3ccc(NC(C)=O)cc3)nc21 | – | inactive | –
37 | CC(C)(C)C(=O)Oc1ccc2c(c1)nc(NC(=O)c1cccc([N+](=O)[O-])c1)n2CCCO | – | inactive | –
38 | CC(C)(Sc1ccc(CCN(CCCCC2CCCCC2)C(=O)NC2CCCCC2)cc1)C(=O)O | 1.76% (inactive) | – | –
39 | Fc1ccc(Cl)cc1-c1nc(Nc2ccncc2)c2nccnc2n1 | – | inactive | –
40 | CCC(C)(Oc1ccc(C2(c3ccc(OC(C)(CC)C(=O)O)cc3)CCCCC2)cc1)C(=O)O (stereo not given) | – | – | inactive
